Compound activity (PubChem BioAssay)
Compounds with a hit are over-represented: about 2.2% of the library has one in this group of screens.
ANO1 block = mouse TMEM16A channel inhibition, primary screen. AID 588511. normalized B-score (activity score, 25-100; higher = stronger inhibition) at 10 µM. Q8BHY3. 310,000 tested, 1.2% active. HEK293 TMEM16A/YFP iodide influx fluorescence, ionomycin;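 active = ratio plate-corrected score three or more library SD toward inhibition, starting fluorescence score within five deviations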;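 note: score derived from kinetic fluorescence span divided by baseline fluorescence per well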
M1 ag parental = nonselective activator or artifact in parental CHO-K1 cells; AID 602248; 360,000 tested, 0.48% active; Fluo-8 calcium fluorescence; scaled to maximal ATP response, vehicle zero; activation, % at 3 µM; in the data active = activation above about 15%;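 note: untransfected CHO-K1 host cells lacking M1 receptor as counterscreen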
NTR1 agonist = NTR1 (human) agonism. NTR1-U2OS beta-arrestin-GFP spot imaging, agonist mode. 330,000 tested, 0.17% active. activation, % at 20 µM;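 active = activation at or above 40% of the spot to cytoplasm intensity ratio, with at least 20 cells analyzed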
Target sequence (P30989 whole entry, looked up): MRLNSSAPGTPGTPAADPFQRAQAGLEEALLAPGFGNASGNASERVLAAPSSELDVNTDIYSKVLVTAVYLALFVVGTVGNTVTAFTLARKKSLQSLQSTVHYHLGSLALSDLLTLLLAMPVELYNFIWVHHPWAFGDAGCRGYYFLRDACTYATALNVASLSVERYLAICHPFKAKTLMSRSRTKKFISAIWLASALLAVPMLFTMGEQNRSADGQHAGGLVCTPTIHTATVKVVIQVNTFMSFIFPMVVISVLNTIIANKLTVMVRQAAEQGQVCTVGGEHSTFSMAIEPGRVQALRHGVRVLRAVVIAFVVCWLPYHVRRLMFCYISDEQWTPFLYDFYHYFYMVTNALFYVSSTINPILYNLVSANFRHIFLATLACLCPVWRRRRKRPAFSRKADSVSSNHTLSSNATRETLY
CHO-K1 Ca antag = counter-screen for M1 antagonists: effect in parental CHO-K1 cells | ATP-induced calcium, Fluo-8 fluorescence | inhibition, % at 3 µM | 360,000 tested, 0.6% active | AID 602250;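 active = inhibition above a per-plate cutoff, the plate's mean sample inhibition plus 3 SD, cut at about 24% in these data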
ANO1 activ = activates or potentiates the mouse TMEM16A chloride channel | HEK293 TMEM16A/YFP-H148Q/I152L, iodide quench fluorescence; active compounds read low | B-score at 10 µM | 340,000 tested, 0.3% active | Q8BHY3 | AID 623877;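 active = fluorescence-ratio B-score plate-corrected deviation score at least 3 library SD below zero, with starting fluorescence score within 5 deviations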;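 note: channel opened by trigger with iodide after compound preincubation; score built on the fluorescence ratio of max minus min over baseline; more negative score means more quench and so TMEM16A activation or potentiation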
CHO-K1 Ca PAM = nonselective activator or artifact in parental CHO-K1 calcium assay; ATP EC20, Fluo-8 calcium fluorescence; 0% at ATP EC20, 100% at ATP max; activation, % at 3 µM; 360,000 tested, 0.02% active; AID 602247;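 active = activation above the run cutoff, the mean activation of all test compounds plus 3 SD, cut at about 40% in these data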;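 note: peak over basal fluorescence ratio in a 140 s read after ATP addition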
TMEM16A reconf = reconfirmed blocker of mouse TMEM16A calcium-activated chloride channel | shares compounds with ANO1 block | HEK293 TMEM16A/YFP-H148Q, iodide quench fluorescence; ionomycin added to raise cell calcium | inhibition, % at 10 µM | 2,300 tested, 39% active | AID 652189;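 active = mean duplicate percent inhibition, scaled so buffer wells are 0 and the reference blocker 100, over three buffer SD above buffer mean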
HEK293 Ca mobil = calcium mobilization counter-screen hit for TMEM16A inhibitor series. shares compounds with ANO1 block. TMEM16A/YFP HEK293, Fluo4 calcium mobilization. calcium response (% of ionomycin), % at 10 µM. 2,300 tested, 2% active;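 active = duplicate-averaged calcium signal over 20% of the ionomycin maximum, relative to buffer baseline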;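 note: each well's signal is peak minus trough fluorescence divided by its pre-addition baseline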
YFP-HEK293 quench = acts in parental YFP-HEK293 cells lacking TMEM16A, counter-screen | YFP ratio F(max-min)/F0 at 10 µM | shares compounds with ANO1 block | 2,300 tested, under 10 active | iodide YFP quench, ionomycin;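 active = yellow fluorescent protein signal ratio exceeding the buffer control mean by over 5 SD of those controls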;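 note: ratio is mean of duplicate wells from kinetic YFP trace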
ClC-1 rat inh = blocks the rat ClC-1 voltage-dependent chloride channel. shares compounds with ANO1 block. CHO ClC-1-YFP, iodide influx fluorescence quench; iodide control reads 0, buffer control 100. ratio percent, % at 10 µM. 2,300 tested, under 10 active. AID 652236;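 active = duplicate-mean ratio percent above the mean of iodide-only control wells, which defines zero, plus 5 of their SD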;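 note: higher percent means stronger block of ClC-1 iodide influx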
Of the large screens only hits and unclear results are named; the others gave an inactive call (follow-up assays come after a bar, where shown).

Cn1nnnc1SCc1ccc(C(=O)Nc2nccs2)cc1	ANO1 block 100 | TMEM16A reconf inactive | HEK293 Ca mobil inactive | YFP-HEK293 quench inactive | ClC-1 rat inh inactive
Cc1cccc(NC(=S)NC(=O)c2ccc(Br)o2)c1C	none
CNC(=S)N1N=C(c2ccc(OC)cc2)CC1c1ccccc1Cl (stereo not given)	ANO1 block 25 | TMEM16A reconf 45% | HEK293 Ca mobil inactive | YFP-HEK293 quench inactive | ClC-1 rat inh inactive
CC1(C)c2ccccc2-c2nc3ccccc3cc2C1N1CCOCC1 (stereo not given)	none (no result: ANO1 block, NTR1 agonist)
CCNC(=O)c1sc(=S)n(CC)c1N	none
CC(OC(=O)Cc1n[nH]c(=O)c2ccccc12)C(=O)N(C)c1ccccc1 (stereo not given)	none (no result: ANO1 block, NTR1 agonist, ANO1 activ)
COc1c2ccc(OCC/C(C)=C/C(=O)C=C(C)C)cc2nc2occc12	none (no result: ANO1 block)
COc1cc2c(cc1NC(=O)CCCN1C(=O)CCC1=O)oc1ccccc12	none
COc1cccc(S(=O)(=O)N(C)C[C@H]2Oc3cc(Br)ccc3S(=O)(=O)N([C@@H](C)CO)C[C@H]2C)c1	none (no result: ANO1 block, NTR1 agonist, ANO1 activ)
Cc1cc(C)n(-c2nc3sc4c(c3c3nnc(SC(C)C)n23)CC(C)(C)OC4)n1	ANO1 block 100 | TMEM16A reconf inactive | HEK293 Ca mobil inactive | YFP-HEK293 quench inactive | ClC-1 rat inh inactive
O=C(NCc1ccco1)c1ccccc1NS(=O)(=O)c1ccc(Cl)s1	ANO1 block 100 | TMEM16A reconf inactive | HEK293 Ca mobil inactive | YFP-HEK293 quench inactive | ClC-1 rat inh inactive
Cc1ccc(NC(=O)CNc2cccc(C)c2C)c(C)c1	ANO1 block 100 | TMEM16A reconf inactive | HEK293 Ca mobil inactive | YFP-HEK293 quench inactive | ClC-1 rat inh inactive
O=C(COC(=O)CCNS(=O)(=O)c1cccc(C(F)(F)F)c1)NC(=O)NC1CCCCC1	ANO1 block 25 | TMEM16A reconf 24.0% | HEK293 Ca mobil inactive | YFP-HEK293 quench inactive | ClC-1 rat inh inactive
Cc1ccc(N2C(=O)N(CC(=O)N3c4ccccc4CC3C)C(=O)C2C)cc1 (stereo not given)	none (no result: ANO1 block)
CCOC(=O)C(CSCC(=O)c1ccc(Cl)cc1)NC(=O)OC(C)(C)C (stereo not given)	ANO1 block 100 | TMEM16A reconf inactive | HEK293 Ca mobil inactive | YFP-HEK293 quench inactive | ClC-1 rat inh inactive
CCOC(=O)/C=c1\s/c(=C\c2ccccc2C)c(=O)n1CC(=O)NCc1ccc2c(c1)OCO2	none
O=C(OCc1ccc(Cl)cc1)c1cccnc1Cl	none
CC1(Oc2ccccc2-c2ccn[nH]2)CCN(Cc2ccc(OC(F)(F)F)cc2)C1 (stereo not given)	none (no result: ANO1 block, NTR1 agonist, ANO1 activ)
Cc1ccc(OCc2nc(C#N)c(NCc3ccc4c(c3)OCO4)o2)cc1	ANO1 block 25 | TMEM16A reconf 16% | HEK293 Ca mobil inactive | YFP-HEK293 quench inactive | ClC-1 rat inh inactive
COc1ccccc1NC(=O)CSc1nnnn1-c1ccccc1OC	none
Cc1nc(-c2ccc(Cl)cc2)sc1C1(C)CC(c2ccc(Cl)cc2)=NO1 (stereo not given)	ANO1 block 25 | TMEM16A reconf inactive | HEK293 Ca mobil inactive | YFP-HEK293 quench inactive | ClC-1 rat inh inactive
COc1cc(C(=O)N2CCCC(C)(C(=O)NS(=O)(=O)C3CC3)C2)cc(OC)c1OC (stereo not given)	none (no result: ANO1 block, NTR1 agonist, ANO1 activ)
COc1ccccc1CN1C(=O)C(Cc2ccccc2)ON=C1c1ncccc1C (stereo not given)	none (no result: ANO1 block, NTR1 agonist, ANO1 activ)
